From PubChem BioAssay
Only a selection was taken, and hits are over-represented in it overall.
TbPYK inhibitor – inhibitors of Trypanosoma brucei pyruvate kinase; Potency, µM (titrated, usually from 76.8 µM), inactives show top-dose activity, negative = inhibition, most hits filed as inhibitors; TbPYK enzyme, Kinase-Glo Plus ATP luminescence, 45 min; Q57TT1; hit rate 0.12% among 410,000; AID 624173; active means well fitted curve in the direction sought with a large enough effect; an effect the other way counts as inactive or inconclusive; further: potency means the concentration at half of the fitted maximal effect; on the % scale 0 is the no-effect control and ±100 the full control effect; nearly all actives have a fitted effect of over 50% in size
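Luminescent Kinase-Glo Plus end-point after 45 min room-temperature reaction of T. brucei pyruvate kinase started with 130 uM ADP (final). Buffer TEA 50 mM pH 7.2 with KCl, MgCl2, BSA, Tween-20; titration-based qHTS with fitted concentration-effect curves.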
LmPK inh – blocks Leishmania mexicana pyruvate kinase activity; Q27686; purified LmPK, Kinase-Glo ATP luminescence, 1 h; Potency, µM (doses to about 57.5 µM), for the others: top-dose activity change, negative = inhibition, usual class: inhibitors; hit rate 0.37% among 290,000; AID 1721; active means well fitted curve in the direction sought with a large enough effect; an effect the other way counts as inactive or inconclusive; further: potency means the concentration at half of the fitted maximal effect; on the % scale 0 is the no-effect control and ±100 the full control effect
Target sequence (Q27686 whole entry, looked up): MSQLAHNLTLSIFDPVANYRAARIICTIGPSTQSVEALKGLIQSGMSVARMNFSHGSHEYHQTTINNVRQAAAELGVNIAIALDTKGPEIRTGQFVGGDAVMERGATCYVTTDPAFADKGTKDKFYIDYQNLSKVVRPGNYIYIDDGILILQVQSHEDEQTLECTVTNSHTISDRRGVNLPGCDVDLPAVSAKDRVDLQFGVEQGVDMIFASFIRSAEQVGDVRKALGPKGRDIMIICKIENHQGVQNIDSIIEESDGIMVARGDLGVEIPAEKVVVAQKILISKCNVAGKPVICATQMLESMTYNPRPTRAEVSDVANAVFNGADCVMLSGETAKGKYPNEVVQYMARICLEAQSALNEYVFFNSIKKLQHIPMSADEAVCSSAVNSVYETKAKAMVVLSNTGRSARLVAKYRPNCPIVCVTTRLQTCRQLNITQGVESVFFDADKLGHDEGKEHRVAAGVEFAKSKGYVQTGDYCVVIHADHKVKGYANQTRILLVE
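0.1 nM LmPK, 0.5 mM PEP, 0.1 mM ADP; 50 mM imidazole pH 7.2, 7 mM MgCl2, 50 mM KCl; 1 h RT. Kinase-Glo luminescence readout, normalized to no-enzyme (full inhibition) and uninhibited wells.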
SARS PLpro yeast – SARS-CoV PLP inhibition in yeast. S. cerevisiae expressing SARS-CoV PLpro, growth rescue. Potency, µM (highest dose often 32.9 µM), without a hit: at the top dose activity, positive = growth rescue, actives largely listed as activators. hit rate 0.19% among 330,000. AID 485353; further: potency means the concentration at half of the fitted maximal effect; 0% is about no effect; nearly all actives have a fitted effect of over 55% in size
Shiga inhibitor – blocks Shiga toxin action in Vero cells; Vero cells, Shiga toxin protein synthesis inhibition reporter; inhibition, % at 38.7 µM; hit rate 9.2% among 290,000; AID 2315; in the data active means inhibition mostly above about 28%, no sharp cut-off; inactive means mostly below about 43%; further: 0% is about no effect
CHX counter – counter-screen for Shiga toxin inhibitors: cycloheximide protein synthesis inhibition; max response, %; AID 2314; hit rate 12% among 300,000; cell reporter, cycloheximide protein synthesis inhibition counterscreen; in the data active means max response mostly above about 13%, no sharp cut-off; inactive means mostly below about 14%; further: read at 38.3 µM for the half of the compounds with a filed dose; 0% is about no effect
NS1 inh – inhibitors of influenza NS1 protein function | hit rate 0.4% among 270,000 | Potency, µM (doses to about 46.1 µM), without a hit: at the top dose activity, positive = more growth; further: potency means the concentration at half of the fitted maximal effect; actives are rising curves; nearly all actives have a fitted effect of over 50% in size
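OD600 was taken as the measure of yeast growth restored by compound in an NS1-expressing S. cerevisiae strain. Cells had been washed out of glucose medium and diluted 1:100 into galactose -URA medium, pH 6.0.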
* marks the source's active call; other numbers are inactive results; ? = inconclusive; / = no result shown; ! = not confirmed by another sample; [ ] = another dose, or the depositor's remark. Unless noted, the call rests on the fitted dose curve.

SMILES | TbPYK inhibitor | LmPK inh | SARS PLpro yeast | Shiga inhibitor | CHX counter | NS1 inh
COc1ccccc1Nc1nc(C)cs1 | -12.8% | 0.0% | 4.1% | 85.4*! | 21.8*! | 7.1%
CCn1c(SCC(=O)NC(=O)Nc2ccc3c(c2)OCCO3)nnc1-c1cccs1 | 6.2% | 14.5% | 2.7% | 45.7 | 18.0* | -30.8%
Cc1cc(C)cc(NC(=O)CCc2c(C)nn(-c3ccc(N4CCCC4)nn3)c2C)c1 | 4.7% | / | / | / | / | /
Cc1ccc(C)c(N2CCN(C(=O)CN3C(=O)COc4ccc(S(=O)(=O)N5CCC(C)CC5)cc43)CC2)c1 | -0.6% | / | / | / | / | /
O=c1oc2ccccc2c2c1ccc1ccccc12 | -7.9% | / | -43.9% | / | / | /
O=[N+]([O-])c1ccc(-c2csc(N3CCCCCC3)n2)cc1 | -6.2% | 1.5% | -0.8% | 26.4 | 17.2* | 1.3%
CCOc1ccc(C(c2c(O)cc(C)n(Cc3ccco3)c2=O)N2CCN(C)CC2)cc1 (centres undefined) | -10.9% | / | / | / | / | /
COc1ccc(Br)cc1/C=C/C(=O)Nc1ccc(C)cc1 | -0.3% | 2.2% | -37.1% | 30.2 | -3.1 | 12.3%
CCC(C(=O)Nc1cc(C(=O)O)ccc1C)c1ccccc1 (centres undefined) | 14.4% | -7.5% | 0.2% | -2.4 | -1.4 | 4.9%
O=C(Nc1ccccc1)N(Cc1cccs1)c1ccc(Cl)cc1 | -1.2% | / | / | / | / | /
O=C(Nc1ccc(NS(=O)(=O)c2ccccc2)cc1)c1ccc(Cl)cc1 | 6.6% | 4.6% | 1.0% | -1.3 | 3.9 | 1.2%
COc1cccc(N2CCN(c3cnc4ccccc4n3)CC2)c1 | -1.9% | 4.3% | -3.0% | 94.1* | 35.8* | /
CC(=O)c1ccc(S(=O)(=O)N2CCN(c3nc(-c4cccnc4)nc4ccccc34)CC2)cc1 | -2.6% | / | -4.8% | / | / | /
CN1OC[C@@H]2CN(C(=S)NCCc3ccccc3)[C@H](c3ccccc3Br)C[C@@H]21 | 0.9% | / | / | / | / | /
O=C(COC(=O)c1cccc2ccccc12)NCCCc1ccccc1 | 9.1% | -1.1% | -16.7% | -4.2 | 1.8 | -13.4%
Cc1cc(C(=O)Nc2ccc3c(c2)OCCO3)co1 | -4.9% | -27.8% | -7.0% | 75.8* | 57.2* | -52.6%
COc1ccc2c(c1OC)C(=O)OC2Nc1nc(-c2cc3ccccc3oc2=O)cs1 (centres undefined) | -20.0% | 22.4µM* | -66.6% | 68.0* | 58.6* | -11.4%
COc1ccccc1C(=O)NNC(=O)c1ccc2ccccc2c1O | -0.3% | / | / | / | / | /
CCOc1ccc(-c2cn(-c3ccc(OC)cc3)c(SC)n2)cc1 | 2.0% | -5.1% | -52.6% | 113.3* | 68.4* | ?
CCN(CC)S(=O)(=O)c1ccc2c(c1)nc(CN(C)C(=O)Nc1ccc(C)c(Cl)c1)n2C | -1.2% | / | / | / | / | /
O=C1OCCC1=CN1CCCCC1 | -4.0% | / | / | / | / | /
CSCC[C@H](NC(=O)[C@H](CCCN=C(N)N)NC(=O)[C@@H]1CCCN1C(=O)[C@H](Cc1ccccc1)NC(=O)[C@H](C)NC(=O)[C@H](CC(C)C)NC(=O)[C@H](Cc1ccc(O)cc1)NC(=O)[C@H](CC(N)=O)NC(=O)[C@@H](N)CCSC)C(N)=O | / | / | / | -14.9 | -4.1 | /
c1ccc(-c2noc(-c3cccc4ccccc34)n2)nc1 | 1.1% | ? | -8.5% | 40.6* | 42.6* | -121.1%
CN1CCN(C(=O)c2ccc(-c3ccccc3)cc2)CC1 | -4.5% | -3.2% | 5.6% | 26.1 | 9.4 | 21.7%
COc1cccc(-c2cc(C(=O)N3CCN(c4ncccn4)CC3)c3ccccc3n2)c1 | 7.9% | -0.7% | 0.1% | 58.7* | 19.5* | 4.4%
SMILES | TbPYK inhibitor | LmPK inh | SARS PLpro yeast | Shiga inhibitor | CHX counter | NS1 inh
COc1cccc(/C=C/C(=O)Nc2ccc3c(c2)OCCO3)c1OC | 2.3% | -24.0% | -2.0% | 88.0* | 26.9* | /
COc1ccc(/C=C2\SC(=S)N(CCCC(=O)Nc3ccc(O)cc3)C2=O)cc1 | 27.6% | 2.0% | -0.3% | 51.1* | 35.2* | 2.9%
Cc1ccc(-c2csc(-c3ccncc3)n2)cc1 | -5.0% | -5.1% | -3.5% | 95.8* | 25.9* | -7.8%
Cc1nn(-c2ccc(N3CCOCC3)nn2)c(C)c1CCC(=O)Nc1ccc(F)cc1F | -2.1% | / | / | / | / | /
C/C(=N\N=C(N)N)c1ccc(C)c(C)c1 | 1.6% | -1.4% | 1.3% | -3.8 | 8.2 | 6.7%
Cc1ccc(-c2cc(C(=O)N/N=C/c3ccc(F)cc3)n[nH]2)o1 | -4.6% | 4.9% | -7.9% | -5.9 | 10.2 | 2.1%
Cc1csc(Nc2cccc3ccccc23)n1 | -4.7% | -7.2% | -6.7% | 97.1 | 20.9* | /
Cc1ccc(NC(=O)c2ccc3nc[nH]c3c2)cc1C | -21.7% | 2.3% | 8.9% | 74.1* | 45.5* | 2.5%
